The values below come from ChEMBL document CHEMBL1157539, “Thousands of chemical starting points for antimalarial lead identification” (Nature, 2010).

Holding throughout (assay type): functional
For assay [1], the system named is Plasmodium falciparum. The assay is described as follows: GSK_TCMDC: Inhibition of Plasmodium falciparum 3D7 in whole red blood cells, using parasite LDH activity as an index of growth. Test compounds present at 2uM.
Assay [2] has as its system Plasmodium falciparum. The experiment in a line: GSK_TCMDC: Inhibition of Plasmodium falciparum Dd2 in whole red blood cells, using parasite LDH activity as an index of growth. Test compounds present at 2uM.
Assay [3] relates to HepG2. The assay is described as follows: GSK_TCMDC: Percent inhibition of human HepG2 cell line. Test compounds present at 10uM.

The term Inhibition denotes how much of the control response was suppressed. A higher Inhibition goes with a strong effect.

Turning to `Cc1cccc(-c2ccc(NC(=O)C3CCN(Cc4cccc(O)c4)CC3)cc2)c1`, the Inhibition in assay [1] is reported as 92%; in assay [2] it was 64%; in assay [3], 21%.
Consider `CCN(CC)c1cc(C)c2cc(NC(=O)c3cc(=O)c4ccccc4o3)ccc2n1`, for which the Inhibition in assay [1] is 97%; in assay [2], 67%; in assay [3], 14%.
The like results for `COc1ccc(C2CC(=O)C3=C(C2)NC(C)=C(C(=O)OC2CCCC2)C3c2cccc(O)c2)cc1OC` (centres undefined) were, in that order, 100%, 98% and 8%.
For `CCN(CC)CC#Cc1ccc2[nH]c(C)c(Cl)c(=O)c2c1` the same measures were 96%, 95% and 11%.
As to `CCc1cccc2sc(N3CCN(C(=O)c4ccc([N+](=O)[O-])o4)CC3)nc12`, the Inhibition amounted to 97% in assay [1], 94% in assay [2] and 2% in assay [3].
Take `COc1ccc(-c2nc(NC(=O)CS(=O)(=O)c3ccc(OC)cc3)sc2C)cc1`: the Inhibition came to 95% in assay [1], 89% in assay [2] and 6% in assay [3].
The like results for `CS(=O)(=O)Nc1cccc(-c2cnc3[nH]cc(-c4cc(N)cc(C(=O)O)c4)c3c2)c1` were, in that order, 96%, 96% and 40%.
For `COc1ccc2nccc([C@@H](O)CN3CCC(NCc4cc5ccccc5[nH]4)CC3)c2n1.O=C(O)C(=O)O` the same measures were 100%, 55% and 17%.
For `COc1cc(NC(=O)CCCCCCCN2CCN(C)CC2)c2ncccc2c1` the same measures were 95%, 83% and 2%.
Turning to `O=C1O[C@H](c2ccccc2)[C@H](c2ccccc2)N(C(=O)OCc2ccccc2)[C@H]1Cc1ccccc1C1CCCC1`, the Inhibition is 97% in assay [1], 0% in assay [2] and 56% in assay [3].
The like results for `Cc1c(Cn2ncc(N3CCC(N)CC3)c(Cl)c2=O)cccc1NC(=O)Nc1ccc(-c2ccccc2)cc1.O=C(O)C(F)(F)F` were, in that order, 97%, 43% and 19%.
With `CCOC(=O)c1sc(C(C)Nc2ccccc2)nc1-c1ccccc1` (centres undefined), the Inhibition in assay [1] is listed as 95%; in assay [2], 91%; in assay [3], 0%.
`NCc1ccc(-c2cccc(CNC3CCN(Cc4ccccc4)CC3)c2)cc1.O=C(O)C(F)(F)F`: the Inhibition is on record as 100% in assay [1], 50% in assay [2] and 24% in assay [3].
For `CC(C)CNc1c2c(nc3cnn(-c4c5c(nc6cn[nH]c46)CCCC5)c13)CCCC2` the same measures were 100%, 0% and 7%.
Consider `COc1ccc2ccccc2c1CON1C(=N)N=C(N)NC1(C)C.Cl`, for which the figures for the Inhibition in assay [1], in assay [2] and in assay [3] were 94%, 5% and 25%, respectively.
For `CCCCCCCCCCN1C(=O)C2C(CCCCNC(C)=O)NC3(C(=O)N(Cc4ccc(C(C)(C)C)cc4)c4ccccc43)C2C1=O` (centres undefined) the same measures were 86%, 65% and 3%.
In the case of `Cc1ccc2nc(-c3ccc(C(=O)NC4CCN(Cc5ccccc5)CC4)s3)[nH]c2c1`, the Inhibition came to 97% in assay [1], 83% in assay [2] and 13% in assay [3].
For `CCCCN(CCCC)C(=N)c1cccc2c1CCCC2.Cl`, the results for the Inhibition in assay [1], in assay [2] and in assay [3] were 95%, 9% and 11%, respectively.
For `COc1ccccc1-n1c(SCC(=O)c2ccc3c(c2)CC(=O)N3C)nnc1-c1cccs1` the same measures were 95%, 55% and 7%.
As for `CCOc1ccc(C2CCN(CCCCNC(=O)c3ccc(NC(=O)c4ccc(Cl)cc4)cc3)CC2)c(OCC)c1.Cl`, the results for the Inhibition in assay [1], in assay [2] and in assay [3] were 100%, 95% and 14%, respectively.
`Cc1cc(N[C@@H](Cc2ccccc2)C(=O)NCCOc2ccccc2)nc(NCCc2ccccc2)n1.O=C(O)C(F)(F)F`: the Inhibition was determined as 100% in assay [1], 68% in assay [2] and 12% in assay [3].
Consider `Cc1nc(C)c(-c2ccc(Oc3ccc(OC(F)(F)F)cc3)cc2)c(O)c1I`, for which the Inhibition in assay [1] turned out to be 95%; in assay [2], 96%; in assay [3], 3%.
For `O=C(Nc1ccc(Cn2ncc(N3CCCNCC3)c(Cl)c2=O)cc1)Nc1ccc(OCc2ccccc2)cc1.O=C(O)C(F)(F)F` the same measures were 90%, 32% and 15%.
For `Nc1nc(N)c2cc(C#Cc3ccc(-c4ccccc4)cc3)ccc2n1` the same measures were 94%, 3% and 20%.
Turning to `CCOC(=O)c1c(C)n(-c2ccccc2)c2ccc(O)cc12`, the Inhibition stood at 100% in assay [1], 87% in assay [2] and 0% in assay [3].
For the compound `CN1CCN(Cc2c(O)ccc3c(=O)c(Oc4ccc(C(C)(C)C)cc4)c(C(F)(F)F)oc23)CC1`, the Inhibition is recorded as 99% in assay [1], 88% in assay [2] and 0% in assay [3].
For `COc1ccc(C2CC(=O)C3=C(C2)NC(C)=C(C(=O)OC2CCCC2)C3c2cccc(O)c2)cc1` (centres undefined) the same measures were 88%, 83% and 0%.
The like results for `C=CCn1c(Sc2ccc(C#N)c([N+](=O)[O-])c2)nnc1-c1ccc(OC)cc1` were, in that order, 96%, 74% and 0%.
`CC(C)(C)c1cc(C(=O)N2CCN(c3cnccn3)CC2)n(Cc2ccccc2)n1`: the values for the Inhibition in assay [1], in assay [2] and in assay [3] were 92%, 33% and 0%, respectively.
Regarding `CC(C)CCOc1ccc(NC(=O)c2cccs2)cc1`, the Inhibition in assay [1] was 95%; in assay [2], 95%; in assay [3], 11%.
For the compound `Cc1ccc2[nH]c(Nc3ccc(Nc4nc5cc(C)ccc5[nH]4)c(C)c3)nc2c1`, the Inhibition was determined as 99% in assay [1], 94% in assay [2] and 12% in assay [3].
The like results for `CCN(CC)CCN(Cc1ccc(-c2ccc(C(F)(F)F)cc2)cc1)C(=O)Cn1c(CCc2cccc(F)c2F)nc(=O)c2cc(F)ccc21.O=C(O)C(O)C(O)C(=O)O` were, in that order, 98%, 45% and 15%.
On to `CCNc1cc(C)nc(Nc2ccc(NC(=O)c3ccccc3Cl)cc2)n1`, for which the figures for the Inhibition in assay [1], in assay [2] and in assay [3] were 100%, 52% and 48%, respectively.
For `Cc1n[nH]c2ccc(-c3cc(OC[C@@H](N)Cc4ccccc4)cnc3-c3cc4ccccc4s3)cc12.O=C(O)C(F)(F)F` the same measures were 99%, 68% and 41%.
The like results for `C=CCOc1ccc(C(=O)Nc2nonc2-c2ccc(OC)c(OC)c2)cc1` were, in that order, 100%, 91% and 2%.
On to `COc1cccc(NC(=O)NC2CCN(c3ccnc(Nc4cc(OC)c(OC)c(OC)c4)n3)C2)c1` (centres undefined), for which the Inhibition in assay [1] was 95%; in assay [2] it was 57%; in assay [3] it was 8%.
Regarding `CCc1c(CCNCCCCCCNCCc2ccc(Br)cc2)ccc(OC)c1OC.Cl`, the Inhibition was found to be 99% in assay [1], 14% in assay [2] and 100% in assay [3].
As for `O=C(NCCCCN1CCC(c2ccc(C(F)(F)F)cc2C(F)(F)F)CC1)c1ccc(NC(=O)c2ccc(Cl)cc2)cc1`, the results for the Inhibition in assay [1], in assay [2] and in assay [3] were 99%, 59% and 4%, respectively.
As to `Cc1cc2nc(-c3ccc(/C=C/C(=O)NC4CCCCC4)cc3)[nH]c2cc1C`, the figures for the Inhibition in assay [1], in assay [2] and in assay [3] were 93%, 10% and 9%, respectively.
With `Cc1cc(OCC2CCN(c3ccc(C(=O)NC4CC4)cn3)CC2)ccc1F`, the figures for the Inhibition in assay [1], in assay [2] and in assay [3] were 94%, 95% and 6%, respectively.
For `CC(C)c1ccc(NC(=O)Nc2ccc(CCNCCCc3ccccc3)cc2)cc1`, the Inhibition in assay [1] amounted to 100%; in assay [2], 56%; in assay [3] it was 22%.
The like results for `Cc1ccccc1NC(=S)NC1CCN(CCCCCNC(=O)/C=C/c2ccc(Cl)c(Cl)c2)CC1` were, in that order, 99%, 7% and 14%.
For `CCOc1cc(C)ccc1NC1CCN(CCCCNC(=O)c2ccc(NC(=O)c3ccc(Cl)cc3)cc2)CC1` the same measures were 100%, 70% and 17%.
As for `COc1ccc(CC2(c3ccc(F)cc3)N=C(N)N(CCCc3ccccc3)C2=O)cc1.O=C(O)C(F)(F)F` (centres undefined), the Inhibition stood at 99% in assay [1], 97% in assay [2] and 38% in assay [3].
As to `c1ccc(CN2CCC(NCc3ccc(-c4cncc5ccccc45)cc3)CC2)cc1`, the values for the Inhibition in assay [1], in assay [2] and in assay [3] were 98%, 19% and 21%, respectively.
In the case of `Cl.Nc1ccnc2ccc(NC(=O)CCCCCc3ccccc3)cc12`, the results for the Inhibition in assay [1], in assay [2] and in assay [3] were 96%, 30% and 47%, respectively.
For the compound `Cc1csc(-c2nonc2NC(=O)COc2ccccc2C(C)C)n1`, the Inhibition in assay [1] is 90%; in assay [2], 85%; in assay [3], 14%.
For `Cl.FC(F)(F)c1cc(CNCCCNc2nc3ccncc3[nH]2)ccc1Cl` the same measures were 99%, 15% and 11%.
The like results for `COc1cc2nccc(Nc3ccc(OCc4ccccc4)cc3)c2cc1OC` were, in that order, 100%, 99% and 35%.
With `O=C(Nc1ccc(OC2CCN(Cc3ccc(F)cc3)C2)c(Cl)c1)c1ccco1.O=C(O)C(F)(F)F` (centres undefined), the Inhibition amounted to 96% in assay [1], 97% in assay [2] and 9% in assay [3].
Regarding `CCN(CC)CCCCNc1cc(-c2[nH]c(C(C)(C)C)nc2-c2ccc3cc(OC)ccc3c2)ccn1.O=C(O)C(F)(F)F`, the Inhibition in assay [1] is recorded as 85%; in assay [2], 76%; in assay [3], 23%.
As for `CCOc1ccccc1NC(=O)Nc1ccc2c(c1)CCN(C1CCC1)CC2.Cl`, the Inhibition in assay [1] is recorded as 88%; in assay [2], 2%; in assay [3] it was 15%.
The like results for `CC(C)CN1CCN(CCNc2c3ccccc3nc3ccccc23)CC1` were, in that order, 97%, 79% and 26%.
The like results for `Br.CCCCCCCCn1c2c(c(=N)c3c1CCC3)CCCC2` were, in that order, 100%, 100% and 57%.
With `Cn1nccc1C(=O)NCCNCc1ccc(-c2ccc(-c3nc4cc(C(F)(F)F)ccc4[nH]3)cc2)cc1.O=C(O)C(F)(F)F`, the values for the Inhibition in assay [1], in assay [2] and in assay [3] were 100%, 99% and 35%, respectively.
The like results for `Cc1cc(Cl)ccc1NC(=O)Nc1ccc2nccc(N3CCN(C)CC3)c2c1` were, in that order, 100%, 74% and 0%.
Consider `O=C(NCc1cccs1)[C@H](Cc1ccccc1)Nc1ccnc(NCCc2ccc(F)cc2)n1.O=C(O)C(F)(F)F`, for which the figures for the Inhibition in assay [1], in assay [2] and in assay [3] were 85%, 52% and 1%, respectively.
The like results for `CN(CCc1ccccc1)c1ncc(-c2cccc(CNCCC3CCCN3C)c2)cn1` (centres undefined) were, in that order, 92%, 98% and 99%.
For `O=C(Nc1cccc(C2=NCCN2)c1)Nc1cccc(C2=NCCN2)c1` [IMIDOCARB] the same measures were 98%, 99% and 16%.
As for `CC(C)CNC(=O)c1cncc(-c2ccc(CN3CCC(N4CCCC4)CC3)cc2)c1.O=C(O)C(F)(F)F`, the results for the Inhibition in assay [1], in assay [2] and in assay [3] were 100%, 42% and 25%, respectively.
On to `CSc1nc2nc(C)c(Cc3cccc(F)c3)c(C)n2n1`, for which the Inhibition in assay [1] is 87%; in assay [2], 45%; in assay [3], 3%.
The like results for `Cl.Oc1ccc2ccccc2c1CNCCC1CCCCC1` were, in that order, 99%, 99% and 16%.
With `O=C(Nc1cccc(CN2CCN(Cc3cccc(O)c3)CC2)c1)c1ccc(Cl)c(Cl)c1.O=C(O)C(F)(F)F`, the Inhibition was 100% in assay [1], 35% in assay [2] and 28% in assay [3].
